Shown is part of a subset that was picked to be rich in hits.
nsP2pro inh: CHIKV nsP2 protease inhibition, primary qHTS; AID 1964107; hit rate 1.1% among 31,000; Potency, µM (top dose mostly 24.9 µM), inactives show top-dose activity change, negative = inhibition, most hits filed as inhibitors; FRET peptide cleavage, nsP2pro, fluorescence 1 h; Q8JUX6; also: nearly all actives have a fitted effect of over 60% in size
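FRET cleavage of 2.5 uM peptide 2 by 150 nM CHIKV protease domain at pH 8.0 (Tris, Tween 20). Compounds at 7 concentrations (up to 25 uM) preincubated 15 min. Fluorescence read after 1 h at room temperature.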
CHIKV nsP2 cell: cell-based CHIKV nsP2 protease inhibition, secondary; shares compounds with nsP2pro inh; cell-based CHIKV nsP2 protease reporter assay; Potency, µM (titrated, usually from 51.1 µM), for the others: at the highest dose activity change, negative = inhibition, usual class: inhibitors; hit rate 10% among 450; AID 1964100; also: nearly all actives have a fitted effect of over 70% in size
CHIKV NSP2 FL: selectivity test for CHIKV nsP2 protease inhibitors: full-length NSP2 | shares compounds with nsP2pro inh | Full-length CHIKV NSP2 protease enzymatic counterscreen | Potency, µM (titrated, usually from 50.7 µM), without a hit: at the highest dose activity change, negative = inhibition, hits mostly inhibitors | hit rate 39% among 410 | AID 1964101; also: nearly all actives have a fitted effect of over 65% in size
Furin counter: inhibits human furin in a CHIKV nsP2 protease selectivity counterscreen; shares compounds with nsP2pro inh; Recombinant human furin enzymatic counterscreen, fluorogenic substrate; Potency, µM (titrated, usually from 50.6 µM), for the others: at the top dose activity change, negative = inhibition, most hits filed as inhibitors; hit rate 6% among 410; AID 1964102
nsP2 NS23 pep: blocks CHIKV nsP2 protease cleavage of endogenous NS2/3 peptide. Purified CHIKV nsP2 protease, endogenous NS2/3 peptide cleavage. hit rate 34% among 410. shares compounds with nsP2pro inh. AID 1964103. Potency, µM (series often up to 51 µM), for the others: top-dose activity change, negative = inhibition, usual class: inhibitors; also: nearly all actives have a fitted effect of over 55% in size
Papain cs: selectivity counter-screen for CHIKV nsP2 protease inhibitors: papain. Potency, µM (top dose mostly 51 µM), inactives show top-dose activity change, negative = inhibition, hits mostly inhibitors. purified papain protease activity, enzymatic inhibition. hit rate 5% among 410. shares compounds with nsP2pro inh
nsP2pro conf qHTS: CHIKV nsP2 protease inhibition, confirmatory qHTS; Potency, µM (highest dose often 25.5 µM), for inactives: at the highest dose activity change, negative = inhibition, hits mostly inhibitors; CHIKV nsP2 protease enzymatic activity, qHTS; hit rate 43% among 410; shares compounds with nsP2pro inh; also: nearly all actives have a fitted effect of over 75% in size
HCV NS3 counter: selectivity counter-screen for CHIKV nsP2 protease inhibitors: HCV NS3/4A. AID 1964106. Potency, µM (doses to about 50.9 µM), usual class: inhibitors. HCV NS3/4A protease biochemical counterscreen. hit rate 20% among 410. shares compounds with nsP2pro inh; also: nearly all actives have a fitted effect of over 55% in size
An asterisk follows results filed as active; i = inactive; ? = inconclusive; ! = not confirmed by another sample; [ ] = remark or other dose. Calls follow the shape of the full dose curve. % is scaled to controls: 0 for no effect and ±100 for the full control effect; potency is read from the fitted curve at half-maximal effect.

SMILES | nsP2pro inh | others
CNC(=O)[C@@H]1CN(C(=O)Cc2cc(C)no2)C[C@H]1COC | 5%
CC(C)(C)OC(=O)N1CCN(c2ccc(NCc3ccc(-c4cc(C(F)(F)F)cc(C(F)(F)F)c4)o3)cc2)CC1 | 2%
Cc1ccccc1C1=CCN(C)CC1 | -4%
c1ccc(C2(c3ccccc3)CCCN(Cc3cscn3)C2)cc1 | 1%
CCOc1ccc(NC(=O)Cn2cc(C(=O)c3ccc(CC)cc3)c(=O)c3cc4c(cc32)OCO4)cc1 | -16%
Cc1cccc(-c2noc(CNC(=O)c3ccco3)n2)c1 | -10%
C=CCOc1c(OC)ccc2c1CN(Cc1ccccc1)C(=O)CCN2CC(O)COc1ccc(OC)cc1 (centres undefined) | i
O=C(CCc1cc2n(n1)CCNC2)NCc1nc2ccc(Cl)cc2[nH]1 | i
CCOc1ccc(-c2noc(CNC(=O)c3cc(-c4ccco4)[nH]n3)n2)cn1 | 0.79µM* | CHIKV nsP2 cell=?;CHIKV NSP2 FL=8.2µM*;Furin counter=-8%;nsP2 NS23 pep=-15%;Papain cs=-5%;nsP2pro conf qHTS=?;HCV NS3 counter=i
C=C1C(=O)OC2/C=C(\COO)CC/C=C(\COC(C)=O)CC(OC(=O)C(C)CC)C12 (centres undefined) | 3%[10 µM]
Cc1occc1-c1ccc2ncnc(NCCc3cnc[nH]3)c2c1 | i
OC1CC(c2cccc(F)c2)N(Cc2ccc(-c3ccn[nH]3)o2)C1 (centres undefined) | ? | CHIKV nsP2 cell=-2%;CHIKV NSP2 FL=-40%;Furin counter=-6%;nsP2 NS23 pep=?;Papain cs=-7%;nsP2pro conf qHTS=?;HCV NS3 counter=i
OCc1ccc(-c2ccc(-c3ccc(CO)s3)o2)s1 | 2.2µM* | CHIKV nsP2 cell=-4%[17.6 µM];CHIKV NSP2 FL=4µM*;Furin counter=?;nsP2 NS23 pep=?;Papain cs=i;nsP2pro conf qHTS=3.1µM*;HCV NS3 counter=i
C(#Cc1nc2ncccc2nc1OCCN1CCCC1)c1ccccc1 | 7µM* | CHIKV nsP2 cell=?;CHIKV NSP2 FL=18µM*;Furin counter=23µM*;nsP2 NS23 pep=16µM*;Papain cs=98%;nsP2pro conf qHTS=8µM*;HCV NS3 counter=i
CC(=O)c1ccccc1-c1ncc(C)c(NCc2ccc(-c3cccnc3)cc2)n1 | 2%
CC(C)=CCC1=C(O)c2ccccc2C(=O)C1=O | ? | CHIKV nsP2 cell=?;CHIKV NSP2 FL=?;Furin counter=-11%[100 µM];nsP2 NS23 pep=?;Papain cs=-27%[100 µM];nsP2pro conf qHTS=-31%[50 µM];HCV NS3 counter=i
C=CCNC(=O)N[C@H]1CO[C@H]2[C@@H]1OC[C@@H]2Nc1nccc(-c2cccc(F)c2)n1 | -4%[39.2 µM]
Cc1ccc(S(=O)(=O)c2ccc([N+](=O)[O-])cn2)cc1 | 0.35µM* | CHIKV nsP2 cell=2.1µM*;CHIKV NSP2 FL=1.5µM*;Furin counter=12µM*;nsP2 NS23 pep=1.8µM*;Papain cs=-15%;nsP2pro conf qHTS=0.56µM*;HCV NS3 counter=2.9µM*
CC(C)=CCC[C@](C)(OC1OC(COC2OCC(O)C(O)C2O)C(O)C(O)C1O)[C@H]1CC[C@]2(C)[C@@H]1[C@H](O)C[C@@H]1[C@@]3(C)CC[C@H](OC4OC(CO)C(O)C(O)C4OC4OC(CO)C(O)C(O)C4O)C(C)(C)[C@@H]3CC[C@]12C (some centres undefined) | -12%[10 µM]
Cc1noc(C)c1S(=O)(=O)Nc1cnccc1C(=O)Nc1nc(-c2ccccc2)cs1 | 3%
CN1CCN2c3c(cccc31)[C@@H]1CN(CCCC(=O)c3ccc(F)cc3)CC[C@@H]12 | -15%
COc1ccccc1NC(=O)c1cc(-c2ccc(C)c(C)c2)nc2ccccc12 | -4%
Cc1cc(C)nc(NC(=S)N2CCN(c3nc4ccccc4o3)CC2)c1 | i
CN(Cc1ccccc1)Cc1cc(C[C@@H]2C[C@H](NC(=O)C3CC3)C2(C)C)no1 | -15%[39.2 µM]
Cc1nc(-c2ccccc2Br)cc([C@H]2CN3CC[C@H]2C[C@@H]3CNC(=O)NC2CCCCC2)n1 | 5µM* | CHIKV nsP2 cell=-3%;CHIKV NSP2 FL=?;Furin counter=?;nsP2 NS23 pep=16µM*;Papain cs=0%;nsP2pro conf qHTS=8µM*;HCV NS3 counter=13µM*
SMILES | nsP2pro inh | others
CN([C@H]1c2cc(OCCCC(F)(F)F)ccc2OC(C)(C)[C@@H]1O)S(C)(=O)=O | -11%
Cc1[nH]cnc1C[C@H]1CCc2c(C)c3ccccc3n2C1=O | ? | CHIKV nsP2 cell=-7%;CHIKV NSP2 FL=97%;Furin counter=-4%;nsP2 NS23 pep=-7%;Papain cs=-6%;nsP2pro conf qHTS=53%;HCV NS3 counter=i
O=C(Nc1ccccc1F)C1CN(C2CCCCC2)C(=O)N1 (centres undefined) | i
C=CC1(C)CC(=O)C2(O)C(C)(O1)C(OC(C)=O)C(OC(=O)CCN(C)C)C1C(C)(C)CCC(O)C12C (centres undefined) | 9%
COc1ccc(/C=C/C(=O)O[C@H]2[C@@H]3C=CO[C@@H](O[C@@H]4O[C@H](CO)[C@@H](O)[C@H](O)[C@H]4O)[C@@H]3[C@@]3(CO)O[C@@H]23)cc1O | 42%[10 µM]
CC#CC(=O)N1CCCC(C(=O)Nc2ccc(-c3cccc(OC)c3)cc2)C1 (centres undefined) | i
CC1=C2CC(O)(C(C)(C)O)C(O[C@@H]3O[C@H](CO)[C@@H](O)[C@H](O)[C@H]3O)CC(C)C2CC1=O (some centres undefined) | 30%[10 µM]
O=S(=O)(c1ccccc1)N1CC(Oc2ccc(-c3noc(C4CC4)n3)cc2)C1 | -3%
Cc1cccc(N2CCN(S(=O)(=O)c3cc(C(=O)Nc4ccc(Oc5ccccc5)cc4)ccc3F)CC2C)c1 (centres undefined) | -13%
C=C1C(=O)O[C@@H]2C(OC(=O)/C(C)=C\C)/C(C)=C\C(=O)/C=C(\C)C[C@H](O)[C@@H]12 (some centres undefined) | ? | CHIKV nsP2 cell=?;CHIKV NSP2 FL=-11%[33.5 µM];Furin counter=-6%[33.5 µM];nsP2 NS23 pep=?;Papain cs=-12%[33.5 µM];nsP2pro conf qHTS=-23%[16.7 µM];HCV NS3 counter=?
O=C(/C=C/c1ccccc1Br)NCCc1nc2ccccc2[nH]1 | 3%
